Sampled rows, rich in hits. Any-hit rate of the full collection: about 1.3%.
TCR activator: activates T cell receptor signaling | primary human leukocytes, anti-CD3, IL-2 HTRF, 48 h | Potency, µM (titrated, usually from 9.22 µM), for inactives: at the highest dose activation of IL-2 secretion, usual class: activators | 330,000 tested, under 10 active | AID 504894; note: % of control where 0% means no effect
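Human primary leukocytes + a-CD3 beads + cpd, 48 hr; IL-2 in supernatant by HTRF (ex 320nm / em 665nm). No co-stimulatory signal supplied.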
Chronic BCR inh: inhibitors of chronic active B-cell receptor signaling; ABC-DLBCL IkBa-CBG/CBR reporter, luminescence ratio, 4 h; Potency, µM (titrated, usually from 46.1 µM), without a hit: at the top dose activity change, negative = inhibition, most hits filed as inhibitors; 340,000 compounds, 0.05% hits; AID 493014; active = well fitted inhibition curve with a large enough effect in the signal ratio, with a control signal flat, not every such curve was filed as active; inconclusive = small, poorly fitted or top-dose-only effect, or effect the other way, or a change in a side signal; the % refers to the signal ratio;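 note: potency is the fitted concentration of half-maximal effect; plate controls were basal doxycycline-induced cells for no effect and cells given 10 µM MG132 for full effect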
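TMD8 human ABC-DLBCL cells with doxycycline-inducible IκBα–green luciferase fusion and unfused red luciferase, in 0.5% FBS medium; compounds up to 46 uM, 4 h at 37C. Green/red luminescence ratio, filter-overlap corrected, fitted to concentration-response curves.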
BRCA1 expr up: activators of BRCA1 expression; MCF7-BRCA1-FFLuc reporter, luminescence, 48 h; response scale: scaled: vehicle 0%, 10 µM genistein 100%; 380,000 compounds, 1.1% hits; Potency, µM (top dose mostly 46.1 µM), inactives show at the top dose activation, hits mostly activators; note: potency is the fitted concentration of half-maximal effect; nearly all actives have a fitted effect of over 80% in size
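Luminescence from a BRCA1-driven firefly luciferase in MCF7 cells was the read-out, taken 15 min after substrate addition following 48 h compound exposure at 37 °C. Data were normalized to a 10 microM genistein control and DMSO vehicle.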
IL2 activator: activates IL-2 in a cell-based reporter assay | IL-2 activation reporter assay, cell-based qHTS; stimulated with anti-CD3/CD4/CD28 beads; in transgenic mouse T cells | activation, % (series mostly up to about 46 µM) | 360,000 compounds, 0.065% hits | AID 652025; in the data active = activation above about 50%; inconclusive = mostly about 30% to 49%; note: 0% is about no effect
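First, unstimulated transgenic mouse T cells were exposed to compound for 60 min. Next, anti-CD3/anti-CD4-coated beads with anti-CD28 were added. Finally, after 18 h at 37 degrees C, EGFP and DsRed were imaged.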
Mito fusion yeast: mitochondrial division inhibition or fusion activation; S. cerevisiae fusion-defective mutant growth rescue, CellTiterGlo 48 h; Potency, µM (titrated, usually from 46.1 µM), without a hit: at the top dose growth rescue (activation), hits mostly activators; 320,000 compounds, 0.23% hits; AID 485298; note: potency is the fitted concentration of half-maximal effect; % of control where 0% means no effect; nearly all actives have a fitted effect of over 45% in size
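S. cerevisiae fusion-defective temperature-sensitive mutants (e.g. fzo1-1, mgm1-5) grown 48 h at 37C in YPEG (ethanol/glycerol non-fermentable) medium with 23 nl compound per well; growth rescue read as CellTiterGlo luminescence.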
PTHR1 agonist: activates the human parathyroid hormone receptor PTHR1; Q03431; HEK293 GP2 PTHR1 cells, GloSensor cAMP luminescence, 1 h; Potency, µM (series often up to 115 µM), inactives show at the top dose activation, most hits filed as activators; 410,000 compounds, 0.075% hits; AID 743266; note: potency is the fitted concentration of half-maximal effect; nearly all actives have a fitted effect of over 55% in size
Target sequence (Q03431 whole entry, looked up): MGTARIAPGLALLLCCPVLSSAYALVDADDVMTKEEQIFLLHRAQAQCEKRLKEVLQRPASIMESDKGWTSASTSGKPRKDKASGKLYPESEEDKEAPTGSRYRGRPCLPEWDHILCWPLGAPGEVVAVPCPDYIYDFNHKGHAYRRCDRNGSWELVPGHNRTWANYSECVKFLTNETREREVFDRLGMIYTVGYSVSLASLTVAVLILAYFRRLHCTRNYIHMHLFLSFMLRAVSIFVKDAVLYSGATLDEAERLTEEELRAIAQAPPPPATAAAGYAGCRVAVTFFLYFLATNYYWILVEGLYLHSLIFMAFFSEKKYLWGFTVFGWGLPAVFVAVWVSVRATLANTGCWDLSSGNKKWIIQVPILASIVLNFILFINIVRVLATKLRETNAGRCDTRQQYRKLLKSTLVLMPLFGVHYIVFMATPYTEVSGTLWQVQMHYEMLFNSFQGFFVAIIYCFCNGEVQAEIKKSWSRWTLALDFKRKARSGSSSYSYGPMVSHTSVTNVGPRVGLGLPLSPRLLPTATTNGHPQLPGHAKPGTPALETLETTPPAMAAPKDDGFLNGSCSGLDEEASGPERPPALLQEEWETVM
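HEK-293-derived GP2 cells expressing PTHR1 and a GloSensor cAMP reporter, 3,000/well, plated overnight, given luciferin plus IBMX (each 0.5 mM as added) for 1 h at 37 °C, then compound for 1 h at 37 °C. Luminescence was read after 15 min at room temperature.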
Starred values were filed as active, the others as inactive; i = inactive; ? = inconclusive; nt = not tested or not shown; ! = not active in a repeat; [ ] = remark or other dose. Unless noted, calls come from the whole dose curve; as a rule, active = well fitted curve in the direction sought with a large enough effect; inconclusive = small, poorly fitted or top-dose-only effect, or another doubt; inactive = no such curve, though single readings can be large; an effect the other way counts as inactive or inconclusive.

SMILES	TCR activator	Chronic BCR inh	BRCA1 expr up	IL2 activator	Mito fusion yeast	PTHR1 agonist
COc1ccc(CCNc2nc(SCc3ccccc3F)nc3ccccc23)cc1OC	nt	-6%	nt	nt	nt	-8%
COc1ccc(/C=N/Nc2ncc(Br)cn2)c(OC)c1	0%	1%	10µM*	0	-3%	i
COc1ccc(NC(=O)c2ccc3nccnc3c2)cc1	-1%[46.1 µM]	?	2.8µM*	0	-1%	i
O=c1c2ccccc2oc2ccc(Oc3ccccc3)cc12	-10%	17%	3.5µM*	-3	-6%	i
CCc1cccc(C)c1NC(=O)CC(C)(C)CC(=O)O	-6%	5%	1%	1	0%	-1%
CC(C)NC(=O)COC(=O)c1ccccc1OCC(=O)Nc1ccc(Br)cc1	nt	nt	-18%	nt	nt	nt
Cc1ccc(N(CC(=O)NCc2ccc(OC(C)C)cc2)S(=O)(=O)N(C)C)cc1	nt	-16%	nt	nt	nt	i
CN(C)/C=N/c1ncc(C(=O)c2ccc(-c3ccccc3)cc2)s1	2%	?	-66%	-5	2%	-33%
CCCn1cc(S(=O)(=O)c2ccc(OC)cc2)c(=O)c2cc(F)c(N3CCCCCC3)cc21	nt	nt	nt	nt	nt	-11%
COc1ccc(-n2nc(C(=O)NCC(=O)N3CCCCCC3)c3ccccc3c2=O)c(OC)c1	0%	-7%	11µM*	1	-1%	i
Cc1ccc(CSc2nnc(-c3ccco3)o2)cc1	-2%	7%	5µM*	-1	1%	-69%
Brc1ccc(-c2nnc(Cc3ccccc3)o2)cc1	0%	?	11µM*	0	3%	-39%
COc1ccc2c(c1)CCc1sc(NC(=O)c3ccco3)nc1-2	-4%	?	10µM*	-4	12%	-12%
Cc1ccccc1-c1cnc(C(O)c2ccc(F)cc2)[nH]1 (stereo not drawn)	nt	nt	?	0	nt	i
CC(C)c1ccccc1NC(=S)NCCCn1ccnc1	0%	6%	2%	0	1.6µM*	-57%
CC(C)NC(=O)CSc1nc(-c2ccccc2)cs1	-1%	5%	10µM*	-1	22%	-28%
Cc1[nH]nc(SCC(=O)N2CCCCCC2)c1[N+](=O)[O-]	0%	?	7.9µM*	1	1%	i
O=C(CSc1nnc(-c2ccccc2)o1)N1CCCCC1	9%	?	3.2µM*	2	2%	-19%
COC(=O)c1ccc(-c2ccc(Cl)cc2)nc1C	-1%[46.1 µM]	?	2µM*	0	6%	-44%
CC(C)(C)c1ccc(-n2ncc3c2CCCC3NC(=O)CN2CCCCC2=O)cc1 (stereo not drawn)	-1%	-4%	0%	-3	4.5µM*	-37%
O=C(CN1CCCC1)Nc1ccccc1Cl	1%	10%	0%	1	-6%	i
O=C1/C(=C/c2cccs2)CCC/C1=C\c1cccs1	nt	-4%	-51%	-1	2%	-25%
COc1ccc2oc(=O)c(-c3csc(Nc4ccc(O)cc4)n3)cc2c1	-2%[46.1 µM]	?	-67%	-2	16µM*	-90%
CC(/C=C/c1ccccc1F)=N\NC(=O)c1ccccc1	8%	?	3.2µM*	-1	-1%	-4%
COCCn1c(C)cc(C(=O)COC(=O)c2cccnc2SC)c1C	-10%	-11%	8.9µM*	0	nt	i
SMILES	TCR activator	Chronic BCR inh	BRCA1 expr up	IL2 activator	Mito fusion yeast	PTHR1 agonist
O=C(CN1N=C(C(F)(F)F)CC1(O)c1ccc([N+](=O)[O-])cc1)c1ccccc1 (stereo not drawn)	2%[46.1 µM]	9%	-1%	-2	16µM*	i
O=C(OCc1ccc(Cl)c(Cl)c1)c1ccc[nH]1	-2%	-3%	13µM*	-1	-2%	-26%
FC(F)(F)c1cnc(Oc2ccc(-c3nnco3)cc2)c(Cl)c1	4%	3%	8%	-2	10%	-18%
Fc1cc(Br)ccc1COc1ccc(-c2nnco2)cc1	4%	?	6.3µM*	-3	1%	-9%
Cc1cc(-c2nnco2)c(C)n1-c1ccc(F)cc1	4%	?	98%	0	2%	7.1µM*
CC(=O)Nc1ccc(C(=O)/C=C/c2ccco2)cc1	-4%[46.1 µM]	3%	76%	-3	0%	-11%
Cc1noc(C)c1CSc1nc2ccccc2s1	5%	?	-8%	0	7%	26%[57.5 µM]
Cc1nc(NC(=O)C(C)(C)C)sc1C(=O)Cn1cc(CCCC#N)nn1	nt	nt	8%	0	nt	i
Nc1c(C(=O)CSc2nnc(Cc3ccccc3)o2)c(=O)[nH]c(=O)n1C1CC1	-6%	?	10%	1	-5%	i
Oc1ccc2ccccc2c1/C=N/Nc1nnc(-c2ncc[nH]2)c2ccccc12	5%	?	-100%	56*	-2%	i
C[C@H](c1ccccc1)n1nnc(COCc2ccccc2)c1C#CCOCc1ccccc1	-2%	?	0%	0	-20%	i
O=C(CNC(=O)c1ccc(Br)cc1)NC1CC1	3%	0%	-2%	-1	-4%	i
CNc1nnc(CSc2nc3ccccc3s2)s1	-2%[46.1 µM]	-5%	11µM*	-1	7%	-14%[57.5 µM]
CC1CCN(c2nnc(-n3cccc3CNc3cccc(F)c3)s2)CC1	nt	nt	15%	nt	nt	-17%
c1ccc(-c2nnc3n2CCCC3)cc1	1%	1%	1%	-1	-3%	i
COc1ccc(-c2nnc3n2N=C(C)CS3)cc1	-1%	5%	-1%	-1	-1%	i
Cc1cn(CCC(=O)Nc2ccccc2N2CCOCC2)c2ccccc12	11%	13%	?	2	7%	-6%
CC(C)(C)SCCNC(=O)CN(c1ccccc1)S(=O)(=O)c1ccccc1	-2%	0%	-5%	0	-3%	-2%
COc1ccc(NC(=O)Cn2c(=O)n(CCCCCC(=O)NCc3ccc4c(c3)OCO4)c(=O)c3sccc32)cc1Cl	nt	nt	nt	nt	nt	i
CN(Cc1ccco1)c1ncnc2ccc(-c3ccc4c(c3)OCCO4)cc12	nt	?	nt	nt	8%	nt
COc1cc(CN2CCCCC2)ccc1OCc1ccccc1	5%	0%	10µM*	2	-3%	i
Nc1nc2ccccc2n1/N=C/c1ccc(Br)cc1	-2%	18%	5%	0	8%	-19%
CCN(CC)c1ccc(/C=N/N2C(C)CCCC2C)c(O)c1 (stereo not drawn)	-1%	9%	-3%	-2	9%	-12%

Bioassay records deposited in PubChem by National Center for Advancing Translational Sciences (NCATS).
